Bioassay records from PubChem BioAssay.
HEK293 tox: kills HEK 293 cells. HEK 293 viability, ATP luminescence (CellTiter-Glo), 48-72 h. Potency, µM (titrated, usually from 115 µM), hits mostly inhibitors. 6.6% of 94,000 active. AID 1345083; further: nearly all actives have a fitted effect of over 60% in size
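CellTiter-Glo luminescence (cellular ATP) was read after 48 or 72 hr of compound exposure at 37 degree Celsius. Cells were HEK 293 plated at 250 cells/well.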
3T3 cytotox: cytotoxic compounds in NIH 3T3 cells. NIH 3T3 viability, CellTiter-Glo ATP luminescence, 48-72 h. Potency, µM (top dose mostly 96.7 µM), usual class: inhibitors. 4.3% of 94,000 active; further: nearly all actives have a fitted effect of over 55% in size
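Luminescent ATP readout (CellTiter-Glo, 10 min RT) after 48 or 72 hr compound exposure of NIH 3T3 cells seeded at 400 cells/well in 1536-well format; quantitative HTS.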
hNpr1 antagonist: antagonists of human natriuretic peptide receptor Npr1; Potency, µM (doses to about 46.3 µM), hits mostly inhibitors; 1.6% of 76,000 active; P16066; HEK293 hNpr1 GloSensor cGMP, ANP-stimulated luminescence; AID 1347048; calls by dose curve; further: nearly all actives have a fitted effect of over 60% in size
Target sequence (P16066 whole entry, looked up): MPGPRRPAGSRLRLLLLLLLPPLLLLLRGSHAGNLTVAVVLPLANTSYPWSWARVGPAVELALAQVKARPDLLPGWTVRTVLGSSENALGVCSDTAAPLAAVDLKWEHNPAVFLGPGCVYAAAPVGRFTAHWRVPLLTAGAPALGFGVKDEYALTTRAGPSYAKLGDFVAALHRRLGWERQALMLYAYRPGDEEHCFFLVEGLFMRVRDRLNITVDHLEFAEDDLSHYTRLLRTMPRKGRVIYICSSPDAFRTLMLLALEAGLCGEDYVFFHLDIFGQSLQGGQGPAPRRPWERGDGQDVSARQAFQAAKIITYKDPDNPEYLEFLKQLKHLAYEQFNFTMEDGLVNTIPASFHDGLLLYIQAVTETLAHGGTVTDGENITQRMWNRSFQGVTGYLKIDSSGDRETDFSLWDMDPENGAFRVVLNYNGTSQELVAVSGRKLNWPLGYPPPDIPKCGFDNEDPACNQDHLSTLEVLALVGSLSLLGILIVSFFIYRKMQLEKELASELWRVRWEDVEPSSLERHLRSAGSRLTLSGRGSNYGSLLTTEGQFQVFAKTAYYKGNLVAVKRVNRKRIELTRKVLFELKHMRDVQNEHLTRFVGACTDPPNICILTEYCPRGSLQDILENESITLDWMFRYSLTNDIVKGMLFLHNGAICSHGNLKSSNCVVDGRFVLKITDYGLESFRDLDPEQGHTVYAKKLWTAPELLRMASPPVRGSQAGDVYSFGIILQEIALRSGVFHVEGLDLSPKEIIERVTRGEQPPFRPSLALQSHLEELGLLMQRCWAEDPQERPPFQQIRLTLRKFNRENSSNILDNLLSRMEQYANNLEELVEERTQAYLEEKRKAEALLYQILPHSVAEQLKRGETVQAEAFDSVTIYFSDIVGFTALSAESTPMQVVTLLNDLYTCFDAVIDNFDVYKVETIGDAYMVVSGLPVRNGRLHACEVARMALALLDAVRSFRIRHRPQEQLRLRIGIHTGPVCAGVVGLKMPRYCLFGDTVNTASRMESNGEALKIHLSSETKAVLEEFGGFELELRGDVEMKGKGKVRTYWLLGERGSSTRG
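Compound pre-incubated 30 min at room temperature on GloSensor-loaded HEK293 cells stably carrying hNpr1 and the pGS-40F cGMP biosensor. Stimulation uses hNppA at 0.1 nM final; luminescence is taken at baseline and 20 min post-agonist.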
FLuc inh-1: blocks purified firefly luciferase enzyme activity; P08659; purified P. pyralis luciferase, luminescence, biochemical; Potency, µM (titrated, usually from 115 µM), most hits filed as inhibitors; 2.5% of 76,000 active; AID 1347043; further: nearly all actives have a fitted effect of over 65% in size
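Purified 10nM P. pyralis luciferase with 10uM D-luciferin and 10uM ATP in 50mM Tris acetate pH 7.5, 10mM Mg acetate, 0.01% Tween-20, 0.05% BSA. qHTS titration; luminescence read by CCD imager.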
FLuc SDR -ATP: firefly luciferase binding stabilization, ATP absent | shares compounds with FLuc inh-1 | Purified FLuc-C-HiBiT, Nano-Glo HiBiT luminescence, no ATP | Potency, µM (series often up to 32.7 µM), usual class: activators | AID 1963318 | 7.8% of 1,300 active; further: nearly all actives have a fitted effect of over 55% in size
FLuc SDR ATP: stabilizes firefly luciferase with ATP present; AID 1963319; 8.7% of 1,300 active; purified FLuc-C-HiBiT + ATP, HiBiT complementation luminescence; shares compounds with FLuc inh-1; Potency, µM (highest dose often 32.7 µM), hits mostly activators;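 further: signal reports ligand binding via conformational change of the enzyme rather than luciferase catalysis; nearly all actives have a fitted effect of over 55% in size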
FLuc inh-2: firefly luciferase enzyme inhibition; purified FLuc-C-HiBiT enzyme, luciferin luminescence; 42% of 1,300 active; Potency, µM (titrated, usually from 32.7 µM), usual class: inhibitors; shares compounds with FLuc inh-1; further: nearly all actives have a fitted effect of over 70% in size
Hits are given with their value; - = inactive; ? = inconclusive; . = not tested or not shown. This is a sample that favours compounds with a hit; in the whole collection about 11% have one here. Unless noted, the call rests on the fitted dose curve; in most records, active means well fitted curve in the direction sought with a large enough effect; inconclusive means small, poorly fitted or top-dose-only effect, or another doubt; inactive means no such curve, though single readings can be large; an effect the other way counts as inactive or inconclusive.

SMILES	HEK293 tox	3T3 cytotox	hNpr1 antagonist	FLuc inh-1	FLuc SDR -ATP	FLuc SDR ATP	FLuc inh-2
O=C(Nc1ccc(F)cc1)N1CCOc2ccc(CN3CCc4ccccc4C3)cc2C1	?	?	-	-	.	.	.
CCCC(=O)Nc1cnc(-c2ccc(C)cc2)nc1	?	-	?	2µM	?	?	3.5µM
COc1cccc(C(=O)Nc2cccc(OCc3cc(=O)n4c5c(sc4n3)CCCC5)c2)c1	.	.	.	.	-	-	?
O=C(c1cc(-c2ccccc2O)on1)N1CCCCC1	.	.	.	.	-	-	?
COc1ccc(C(=O)N2CCC3(CC2)NC(=O)N(Cc2ccccc2)C3=O)cc1	-	-	-	-	.	.	.
O=C(O)CCSc1nnc(-c2ccc(Cl)cc2Cl)o1	.	.	.	.	?	0.7µM	0.495µM
COc1ccc(-n2c(=O)c(C(=O)NCC(F)F)nc3cccnc32)cc1	-	-	.	.	.	.	.
Cc1noc(C)c1-c1cc2cc(CN(C)C)oc2c(N2CCOCC2)n1	?	?	-	-	.	.	.
O=C(COc1ccccc1[N+](=O)[O-])Nc1ccc(-c2nc3ccccc3s2)cc1	.	.	.	.	-	-	-
O=C(c1ccoc1)N1CCC(OCCOc2ccccc2)CC1	-	-	.	.	.	.	.
O=C(NCc1ccc(F)cc1)C1CCCN(c2nc3ncccc3o2)C1 (stereo not drawn)	-	-	-	-	.	.	.
Cc1ccc(NC(=O)N2CCC(CCNC(=O)C3CCCC3)CC2)cc1F	-	-	.	.	.	.	.
CN(C)c1cccc(C(=O)Nc2ncc(-c3cccc(F)c3)c3c2OCC3)c1	?	?	-	-	.	.	.
O=C(Nc1ccc2c(c1)OCCO2)N1CC(c2nc(CCOCC3CC3)no2)C1	?	-	-	11µM	-	-	?
O=C(Nc1cccnc1)c1nc2c(o1)CCN(Cc1cccc(O)c1)CC2	?	-	?	3.98µM	-	-	?
COc1cccc(NC(=O)CCc2nc(-c3ccc(C(C)(C)C)cc3)no2)c1	.	.	.	.	-	-	7µM
CC(=O)N1CCN(C(=O)CNC(=O)c2cccc(-c3ccsc3)c2)CC1	-	-	.	.	.	.	.
COc1cccc(-c2cccc(COc3cnc4c(ccn4CC(=O)O)c3)c2)c1F	-	?	-	12.6µM	-	-	12.8µM
Cc1ccc(/C=C/c2nc3ccccc3n2S(=O)(=O)c2ccc(Br)cc2)cc1	.	.	.	.	1.8µM	?	0.62µM
COc1cccc2cc(-c3nnc(-c4ccc(Cl)cc4)o3)c(=O)oc12	.	.	.	.	-	?	?
O=C(NC1CC(c2cc(N3CCC(O)C3)ncn2)C1)c1ccoc1 (stereo not drawn)	-	-	-	-	.	.	.
CC1(C(=O)NCC2CC2)COCc2cnc(Nc3ccccc3)nc21 (stereo not drawn)	?	-	-	-	.	.	.
CC(=O)c1ccc(NS(=O)(=O)c2cccc(S(=O)(=O)c3ccc(Cl)cc3)c2)cc1	.	.	.	.	-	-	-
CC(=O)Nc1cccc(-c2ccc(COc3ccc4c(cnn4CCC(=O)O)c3)cc2)c1	?	?	-	0.71µM	?	?	1µM
O=C1C[C@H]2CC[C@@H](CN1)N2Cc1ccc(OCc2ccccc2)cc1	?	?	?	11.2µM	-	-	?
SMILES	HEK293 tox	3T3 cytotox	hNpr1 antagonist	FLuc inh-1	FLuc SDR -ATP	FLuc SDR ATP	FLuc inh-2
Cc1ccc2oc([C@H]3CCN(Cc4cccs4)C3)nc2c1	100µM	?	-	10µM	-	-	?
O=C1Nc2ccccc2CN(CC2CCOCC2)C12CCNCC2	-	-	.	.	.	.	.
COc1ccc(-c2cn3nc(N4CCCC(C(=O)NCc5ccccc5OC)C4)sc3n2)cc1 (stereo not drawn)	.	.	.	.	-	-	?
CCc1ccc(NC(=O)c2cc3ccccn3n2)cc1	.	.	.	.	?	?	1.8µM
C#CCNC(=O)c1cn2cc(-c3ccc(C)cc3)sc2n1	-	-	.	.	.	.	.
Cc1cc(F)ccc1OC1(C(=O)O)CCN(c2ncnc3nc[nH]c23)CC1	-	-	-	-	-	-	-
Cc1ccc(OCc2nc(C3CN(C(=O)c4n[nH]c5ccccc45)C3)no2)cc1	?	20µM	?	8.91µM	?	?	8.81µM
Cc1ccc2nc(-c3ccc(NC(=O)COc4ccccc4C(C)(C)C)cc3)sc2c1	.	.	.	.	-	-	?
Cc1nn(-c2ccccc2)c2c1C(C)N(CC1CN(C(=O)Nc3ccccc3)C1)C2=O (stereo not drawn)	-	-	.	.	.	.	.
C=C1[C@H](CO)[C@@H](O)C[C@@H]1n1cnc2c(=O)[nH]c(N)nc21	.	.	.	.	-	-	-
Cc1noc(-c2ccc3c(c2)OCO3)c1C(=O)NCCc1cccc(Cl)c1	?	?	-	-	.	.	.
Cc1noc(C)c1C1CCCN1C(=O)Cc1nc(-c2cccnc2)n[nH]1 (stereo not drawn)	-	-	-	-	.	.	.
Cc1ccc2nc(-c3ccc(NC(=O)COc4ccccc4)cc3)sc2c1	.	.	.	.	-	-	6.2µM
CCc1cccc(NC(=O)c2cc(-c3ccc[nH]3)n[nH]2)c1	-	-	-	8.9µM	-	-	?
COc1ccccc1C(O)c1nc(Nc2ccc(C(C)C)cc2)n[nH]1 (stereo not drawn)	100µM	?	-	-	.	.	.
Cc1ccc(C(=O)N2CCC[C@@H]2C(=O)N2CCC(N3CCOC3=O)CC2)cc1	-	-	.	.	.	.	.
Cc1cc(C(=O)NCc2ccncc2)c2c(C3CCNCC3)noc2n1	-	-	.	.	.	.	.
Cc1nn2c(c1-c1ccccc1Oc1ccccc1)N(Cc1ccc(OCC(=O)O)cc1)CCC2	-	?	-	-	.	.	.
O=C(O)c1ccccc1-c1nc2ccccc2s1	.	.	.	.	-	-	-
COc1ccc(CNC(=O)[C@@H]2C[C@@H](c3ccc(F)cc3)N(Cc3ccccc3)C2)cc1OC	?	-	-	-	.	.	.
COc1cc(C)ccc1OCc1cc(C(=O)NCc2n[nH]c3c2CCC3)no1	?	?	-	11.2µM	-	-	?
Cc1ccccc1-c1[nH]nc2ncc(-c3cnn(C)c3)nc12	?	?	-	-	.	.	.
COc1cccc(CN2CCc3nc(C(=O)Nc4nc(C)cs4)oc3CC2)c1	?	?	-	7.08µM	?	-	?
Cc1cc(C(=O)N2C[C@@H](CO)[C@H](c3nc(C4CC4)no3)C2)ccn1	-	-	-	-	.	.	.
Cc1ccc(Cl)cc1NC(=O)c1cc(-c2ccc3c(c2)OCCO3)on1	.	.	.	.	?	?	1.8µM
COc1ccc(-c2cc3c(=O)n(CCNC(=O)c4cccc(N(C)C)c4)ccn3n2)cc1	?	-	-	3.5µM	-	?	?
